Experimental data from PubChem BioAssay (NCATS).
Results filed as inconclusive are left out. Active and inactive are the calls of the source. Calls come from the whole dose curve; as a rule, active = well fitted curve in the direction sought with a large enough effect; inconclusive = small, poorly fitted or top-dose-only effect, or another doubt; inactive = no such curve, though single readings can be large; an effect the other way counts as inactive or inconclusive.

Assays:
[1] = qHTS Screen of the MIPE 4.0 Collection Against Ewings Sarcoma (TC32) (AID 1259256); note: nearly all actives have a fitted effect of over 45% in size
Procedure, shortened: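 Measured: ATP luminescence (CellTiter-Glo) 10 min after reagent addition, following 48 h drug treatment. Relative luciferase units converted to percent activity, with no-cell wells as full and DMSO wells as zero inhibition.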

[2] = NS1 protein of Zika virus - qHTS assay to identify small molecule inhibitors in human HEK 293 cells (AID 1347053); note: nearly all actives have a fitted effect of over 55% in size
Procedure, shortened: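 HEK 293 cells, seeded 20 h at 37 C, were pretreated with compound 1 h, then infected with ZIKV MR766 (MOI = 0.5) for 24 h. NS1 was read by TR-FRET with two anti-NS1 antibodies, normalized to uninfected and infected wells.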

[3] = qHTS of pediatric cancer cell lines to identify multiple opportunities for drug repurposing: Primary screen for TC32 cells (AID 1347089); note: nearly all actives have a fitted effect of over 60% in size
Procedure, shortened: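 Measured quantity: luminescence from CellTiter-Glo, reflecting metabolically active TC32 cells following 48 h of compound. Curves came straight from multi-point titrations, with 8 or 11 points in primary and 11 in confirmatory screening.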

[4] = P-glycoprotein substrates identified in KB-8-5-11 adenocarcinoma cell line, qHTS therapeutic library screen (AID 1346987); note: nearly all actives have a fitted effect of over 65% in size
Procedure, shortened: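 Steps: plate 500 KB-8-5-11 cells/well in DMEM + 10% FCS (colchicine removed); pin compounds in dose-response; incubate 72 h, 37 degree C, 5% CO2; add CellTiter-Glo, 5 min; read luminescence.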

[5] = qHTS of pediatric cancer cell lines to identify multiple opportunities for drug repurposing: Primary screen for DAOY cells (AID 1347090); note: nearly all actives have a fitted effect of over 55% in size
Procedure, shortened: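 Eight- or eleven-point concentration series, 48 h treatment at 37 degrees C in growth media; readout CellTiter-Glo luminescence. Potency and efficacy were taken from the concentration-response curves.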
Potency is the fitted concentration of half-maximal effect.

## N=c1ccn2c(n1)O[C@H]1[C@@H](O)[C@@H](CO)O[C@H]12
[1]
  Potency: 0.372 µM (active)
[2]
  Potency: inactive
[3]
  Potency: 1.04 µM (active)

## C[C@H](NCc1ccc(OCc2cccc(F)c2)cc1)C(N)=O
[1]
  Potency: 14.8 µM (active)
[2]
  Potency: 23.5 µM (active)
[3]
  Potency: 18.6 µM (active)

## CC(C=CC1=C(C)CCCC1(C)C)=CC=CC(C)=CC(=O)Nc1ccc(O)cc1
[1]
  Potency: 12.1 µM (active)
[4]
  Potency: 24.1 µM (active)
[5]
  Potency: 42.9 µM (active)

## CN1CCc2c(c3ccccc3n2Cc2ccc(C(=O)NO)cc2)C1
[1]
  Potency: 18.7 µM (active)
[5]
  Potency: 3.72 µM (active)

## O=C(Nc1cc2cc[nH]c2cn1)c1ccccc1
[1]
  Potency: 13.2 µM (active)
[2]
  Potency: inactive
[5]
  Potency: 14.8 µM (active)

## Cc1cc(Nc2ncc3c(n2)N(C)C(=O)N(c2cc(NC(=O)c4cccc(C(F)(F)F)c4)ccc2C)C3)n(C)n1
[1]
  Potency: 0.418 µM (active)
[2]
  Potency: inactive
[3]
  Potency: 1.47 µM (active)
[5]
  Potency: 0.935 µM (active)

## Nc1ccn(C[C@@H](CO)OCP(=O)(O)O)c(=O)n1
[1]
  Potency: inactive
[2]
  Potency: inactive
[3]
  Potency: inactive
[5]
  Potency: inactive

## FC(F)(F)c1ccc(Nc2nc3ccc(Oc4ccnc(-c5ncc(C(F)(F)F)[nH]5)c4)cc3[nH]2)cc1
[1]
  Potency: 9.35 µM (active)
[3]
  Potency: inactive
[5]
  Potency: 18.7 µM (active)

## C[C@]12CCC(=O)C=C1[C@@H]1CC1[C@H]1[C@H]3[C@@H]4C[C@H]4[C@@]4(CCC(=O)O4)[C@@]3(C)CC[C@H]12 (stereo partly drawn)
[1]
  Potency: inactive
[2]
  Potency: inactive
[3]
  Potency: inactive
[5]
  Potency: inactive

## CCC(C(=O)O)C1CCC(C)C(C(C)C(O)C(C)C(=O)C(CC)C2OC3(C=CC(O)[C@@]4(CC[C@](C)(C5CC[C@@](O)(CC)C(C)O5)O4)O3)C(C)CC2C)O1 (stereo partly drawn)
[1]
  Potency: 2.64 µM (active)
[2]
  Potency: 1.66 µM (active)
[5]
  Potency: 11.8 µM (active)

## CC(N[C@H]1CCCC[C@H]1NC(=O)c1ccc(Cl)cc1)c1cccc2ccccc12 (stereo partly drawn)
[1]
  Potency: inactive
[2]
  Potency: inactive
[5]
  Potency: 0.0296 µM (active)

## COc1cccc2c1C(=O)c1c(O)c3c(c(O)c1C2=O)C[C@@](O)(C(C)=O)C[C@H]3O[C@H]1C[C@H](N)[C@H](O)[C@H](C)O1
[1]
  Potency: 0.0469 µM (active)
[5]
  Potency: 0.187 µM (active)

## CN(C)CCN1C(=O)c2cccc3cc(N)cc(c23)C1=O
[1]
  Potency: inactive
[4]
  Potency: 14.8 µM (active)
[5]
  Potency: 23.5 µM (active)

## O=C(Nc1cccc(Nc2ncc(Br)c(NCCc3cnc[nH]3)n2)c1)N1CCCC1
[1]
  Potency: 0.296 µM (active)
[2]
  Potency: 10.5 µM (active)
[3]
  Potency: 0.93 µM (active)
[5]
  Potency: 18.7 µM (active)

## C[N+](C)([O-])CCNc1ccc(NCC[N+](C)(C)[O-])c2c1C(=O)c1c(O)ccc(O)c1C2=O
[1]
  Potency: inactive
[3]
  Potency: 5.23 µM (active)

## N#Cc1c(C2CCNCC2)cc(-c2c(O)cccc2OCC2CC2)nc1N
[1]
  Potency: 14.8 µM (active)
[2]
  Potency: inactive

## COc1cc([C@@H]2c3cc4c(cc3[C@@H](O[C@@H]3O[C@@H]5CO[C@@H](c6cccs6)O[C@@H]5[C@H](O)[C@@H]3O)[C@H]3COC(=O)[C@H]23)OCO4)cc(OC)c1O
[1]
  Potency: inactive
[2]
  Potency: 0.296 µM (active)
[3]
  Potency: 0.208 µM (active)
[5]
  Potency: 0.372 µM (active)

## Oc1cc(-c2nc(-c3ccccc3)[nH]c2-c2ccncc2)ccc1Cl
[1]
  Potency: 18.7 µM (active)
[2]
  Potency: 37.2 µM (active)
[3]
  Potency: inactive

## NC(=O)N1CCC(CC(=O)N2CCC([C@H]3c4ncc(Br)cc4CCc4cc(Cl)cc(Br)c43)CC2)CC1
[1]
  Potency: 0.372 µM (active)
[4]
  Potency: 7.43 µM (active)
[5]
  Potency: 23.5 µM (active)

## Cc1cncc2cccc(S(=O)(=O)N3CCCN(C(=O)CN)C[C@@H]3C)c12
[1]
  Potency: 1.18 µM (active)
[3]
  Potency: 10.4 µM (active)

## COc1cccc2c1C(=O)c1c(O)c3c(c(O)c1C2=O)C[C@@](O)(C(=O)CO)C[C@@H]3O[C@H]1C[C@H](N)[C@@H](O)[C@H](C)O1
[1]
  Potency: 0.0042 µM (active)
[2]
  Potency: 0.296 µM (active)
[3]
  Potency: 0.658 µM (active)
[5]
  Potency: 1.87 µM (active)

## CO[C@@H]1[C@@H](O)[C@H](O)[C@@H](n2c3c(Cl)cccc3c3c4c(c5c6cccc(Cl)c6[nH]c5c32)C(=O)NC4=O)O[C@@H]1CO
[1]
  Potency: inactive
[2]
  Potency: 0.118 µM (active)
[3]
  Potency: 0.294 µM (active)
[5]
  Potency: 0.469 µM (active)

## COc1ccc(S(=O)(=O)Nc2cc(-c3c(O)ccc4ccccc34)c(O)c3ccccc23)cc1
[1]
  Potency: 18.7 µM (active)
[2]
  Potency: inactive
[3]
  Potency: inactive

## CC(C)c1cnn2c(NCc3ccccc3)cc(NCCCCCCN)nc12
[1]
  Potency: 13.2 µM (active)
[3]
  Potency: inactive

## CNC(=O)c1ccc(Nc2cc(Nc3ccccc3S(=O)(=O)C(C)C)c3cc[nH]c3n2)nc1
[1]
  Potency: 0.935 µM (active)
[3]
  Potency: 2.62 µM (active)
[5]
  Potency: 14.8 µM (active)

## CC(=CC(=O)Nc1ccccc1C(=O)O)c1ccc2ccccc2c1
[1]
  Potency: 9.35 µM (active)
[2]
  Potency: 14.8 µM (active)
[3]
  Potency: inactive

## COc1cccc2c1C(=O)c1c(O)c3c(c(O)c1C2=O)C[C@@](O)(C(=O)CO)C[C@H]3O[C@H]1C[C@H](N)[C@H](O)[C@H](C)O1
[1]
  Potency: inactive
[2]
  Potency: 0.332 µM (active)
[3]
  Potency: 0.93 µM (active)
[5]
  Potency: 0.935 µM (active)
